# Compound activity from PubChem.
# Shown are actives, neighbours in structure and some others; about 6% of the full set was active somewhere.
# DRD3 antagonist = qHTS of D3 Dopamine Receptor Antagonist: qHTS | D(3) dopamine receptor (Homo sapiens), P35462 | D3R cells, DiscoveRx beta-arrestin luminescence, antagonist mode; hits give low values | max response, negative = inhibition, % | 2.5% of 360,000 active; in the data active = max response below about -50%; inconclusive = no clear call, values can overlap the other calls; also: % is scaled to controls: 0 for no effect and ±100 for the full control effect
# Target sequence (P35462 whole entry, looked up): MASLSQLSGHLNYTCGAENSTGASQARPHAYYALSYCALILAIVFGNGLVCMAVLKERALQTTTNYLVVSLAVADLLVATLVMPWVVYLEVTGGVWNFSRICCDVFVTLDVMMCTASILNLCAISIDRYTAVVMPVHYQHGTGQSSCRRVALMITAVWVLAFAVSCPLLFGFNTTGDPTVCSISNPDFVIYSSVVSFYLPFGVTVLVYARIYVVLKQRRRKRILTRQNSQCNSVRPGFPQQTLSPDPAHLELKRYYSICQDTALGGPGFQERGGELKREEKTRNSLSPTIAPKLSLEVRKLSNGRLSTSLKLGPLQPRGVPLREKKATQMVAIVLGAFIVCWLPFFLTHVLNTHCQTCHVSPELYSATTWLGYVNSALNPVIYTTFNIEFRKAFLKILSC
#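 Cells expressing the human receptor were seeded at 1500 cells/well, incubated overnight at 37 degrees C in 5% CO2, then exposed to library compounds with dopamine controls for 90 minutes at 37 degrees C before luminescent detection.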
# Chronic BCR inh = qHTS Assay to Find Inhibitors of Chronic Active B-Cell Receptor Signaling; Potency, µM (titrated, usually from 46.1 µM), for inactives: at the highest dose activity change, negative = inhibition, most hits filed as inhibitors; ABC-DLBCL IkBa-CBG/CBR reporter, luminescence ratio, 4 h; 0.05% of 340,000 active; active = well fitted inhibition curve with a large enough effect in the signal ratio, with a control signal flat, not every such curve was filed as active; inconclusive = small, poorly fitted or top-dose-only effect, or effect the other way, or a change in a side signal; the % refers to the signal ratio;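 also: potency is read from the fitted curve at half-maximal effect; plate controls were basal doxycycline-induced cells for no effect and cells given 10 µM MG132 for full effect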
#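 TMD8 human ABC-DLBCL cells with doxycycline-inducible IκBα–green luciferase fusion and unfused red luciferase, in 0.5% FBS medium; compounds up to 46 uM, 4 h at 37C. Green/red luminescence ratio, filter-overlap corrected, fitted to concentration-response curves.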
# D1 antagonist = Antagonist of Human D 1 Dopamine Receptor: qHTS; activity change, negative = inhibition, % at 10 µM; D(1A) dopamine receptor (Homo sapiens), P21728; HEK293 TREx D1 cells, calcium flux, dopamine EC80; hits give low values; AID 504652, 2011; 3.2% of 360,000 active; in the data active = activity change below about -30%; also: % is scaled to controls: 0 for no effect and ±100 for the full control effect
#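 Cells carrying a force-coupled, tetracycline-inducible human D1 receptor report calcium flux. Each well gets a 10 s baseline, compound with 180 s monitoring, then an EC80 dopamine stimulus with a second 180 s kinetic read.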
# D1 ag = Allosteric Agonists of the Human D1 Dopamine Receptor: qHTS | activation, % at 2 µM | 1% of 360,000 active | AID 504660, 2011 | D(1A) dopamine receptor (Homo sapiens), P21728 | HEK293 T-REx D1 cells, calcium flux, agonist mode; in the data active = activation above about 30%; also: 0% is about no effect
#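 Inducible HEK293 T-REx D1 cells, force-coupled to calcium signalling, were plated at 4000 cells/well with tetracycline and held overnight at 30 C. After no-wash calcium dye loading, compound-evoked calcium rise over 180 s flagged agonists.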
# D1 potentiator = Potentiators of Human D1 Dopamine Receptor: qHTS. HEK293 TREx D1 cells, calcium flux, dopamine EC20 potentiation. 0.036% of 360,000 active. potentiation, % at 10 µM. D(1A) dopamine receptor (Homo sapiens), P21728; in the data active = potentiation above about 30%; also: 0% is about no effect
# DRD3 agonist = qHTS of D3 Dopamine Receptor Agonist: qHTS. max activation, %. D3R DiscoveRx beta-arrestin cells, luminescence, 90 min. 0.58% of 410,000 active. D(3) dopamine receptor (Homo sapiens), P35462. AID 652048, 2013; in the data active = max activation above about 30%; also: 0% is about no effect
#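 Agonist mode: compounds and dopamine controls were applied to plated cells for 90 min at 37 degrees C after an overnight attachment at 1500 cells/well. Luminescent read-out followed 30 - 60 minutes at room temperature with DiscoveRx detection reagent.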
# * hit, by the source's call; ? = inconclusive; / = no result shown; [ ] = dose if it differs, or a comment.
SMILES,DRD3 antagonist,Chronic BCR inh,D1 antagonist,D1 ag,D1 potentiator,DRD3 agonist
Cc1cccc(OCC(=O)N(Cc2cccs2)c2ccc(Cl)cc2)c1C,/,/,2,20,-2,8
Cc1ccc(NC(=O)Cn2cc(S(=O)(=O)c3ccc(C)cc3)c(=O)c3cc4c(cc32)OCO4)cc1,/,/,2,5,3,3
CC1(NC(=O)c2cccc(S(=O)(=O)N3CCCc4ccccc43)c2)CCS(=O)(=O)C1 (configuration not stated),22,?,-83*,1,3,-5
c1ccc(CCNc2nc(-c3ccccc3)cs2)cc1,/,/,/,/,/,6
Cc1c(Cl)c(-c2n[nH]c(=S)n2Cc2ccco2)nn1C,-54*,7%,4,2,0,-1
COc1cccc(NC(=O)c2nnn(Cc3ccc(Br)cc3F)c2N)c1,14,-4%,4,39*,4,-5
O=C(c1cccc(N2CCCC2=O)c1)N1CCN(c2ccccc2)CC1,-4,10%,-31*,1,-3,3
CC1CCCCN1S(=O)(=O)c1ccc(C(=O)Nc2nnc(-c3ccccc3Cl)o2)cc1 (configuration not stated),-71*,-28%,-9,11,-3,5
COc1ccc(/C=N/NC(=O)c2ccc3c(c2)NC(=O)C(C)(C)O3)cc1OC,52,?,-20,0,-6,23
CCc1ccccc1NC(=O)CCS(=O)(=O)c1cccc2nonc12,/,/,3,-2,4,-12
CC1CN(S(=O)(=O)c2ccc(C(=O)OCc3ccc(C#N)cc3)cc2)CC(C)O1 (configuration not stated),-6,-1%,0,34*,/,1
CCC(=O)N(CCc1ccccc1)Cc1cc2cccc(C)c2[nH]c1=O,-15,1%,-43*,5,1,7
CCCC(c1nnnn1CC1CCCO1)N1CCN(c2cc(Cl)ccc2C)CC1 (configuration not stated),-5,2%,7,0,0,-3
CCCSc1nnc(NC(=O)c2ccco2)s1,-13,?,2,3,3,-6
CCC(=O)c1ccccc1OCCCn1cncn1,-3,?,-31*,1,-8,-3
N#CC(c1ccc(Cl)cc1)c1ccc2c(C(F)(F)F)cc(C(F)(F)F)nc2n1 (configuration not stated),0,?,11,4,32*,1
CCOC(=O)c1c(NC(=O)COc2ncnc3sccc23)sc2c1CCC2,20,1%,18,3,3,35*
CCOC(=O)C1=C(O)/C(=C/c2cc(OC)c(OC)c(OC)c2)N=C1C,3,0%,-38*,3,-8,-13
CCC[C@H]1CN(c2ccc(Br)cc2)C(=O)[C@@H]1CC(=O)NC,23,/,/,/,/,2
Cc1cccnc1CCNCc1c(C(=O)N2C[C@@H](C)O[C@@H](C)C2)nc2ccc(Cl)cn12,-63*,1%,5,2,-5,-10
c1ccc2c(C(c3nnnn3-c3ccc4c(c3)OCCO4)N3CCCCC3)ccnc2c1 (configuration not stated),-18,/,/,/,/,-12
CC(=O)Nc1ccc(NC(=O)c2ccc(C3SCC(=O)N3CCc3ccccc3)cc2)cc1 (configuration not stated),1,-2%,-52*,6,-2,1
COc1cc(/C=N/N2C(=O)CSC2=S)cc(Br)c1O,-5,?,-2,44*,3,2
C=CCn1c(=O)/c(=C\c2ccccn2)s/c1=C(/C#N)C(=O)NCC1CCCO1 (configuration not stated),0,-1%,-28,151*,-5,4
COc1cccc(/C=C/C(=O)c2ccc(NC3=NCCCS3)cc2)c1,-54*,?,-21,17,-10,-8
SMILES,DRD3 antagonist,Chronic BCR inh,D1 antagonist,D1 ag,D1 potentiator,DRD3 agonist
COc1cc(CN2CCCC(CO)(Cc3ccccc3F)C2)ccc1O (configuration not stated),?,10%,8,-1,-6,-20
CCNc1nc(Cl)nc(NC2CCCCC2)n1,3,-1%,-19,1,1,-4
COc1cc2c(cc1OC)[C@@H]1O[C@](c3ccsc3)(C2)Oc2cc(C)n(-c3ccccc3)c(=O)c21,/,-2%[9.22 µM],9,1,-2,/
OC(COc1ccc2c(c1)OCO2)CN1CCN(c2ccccc2)CC1 (configuration not stated),-63*,?,-23,17,-7,14
COC(=O)c1ccccc1NC(=O)c1ccco1,-11,-13%,-34*,1,-5,-2
FC(F)(F)c1cc(-c2cccs2)nc(N2CCOCC2)n1,-58*,-5%,30,4,2,5
O=C(CSc1nc2c(cnn2-c2ccc(F)cc2)c(=O)[nH]1)Nc1ccccc1C(F)(F)F,/,/,3,2,1,8
N#Cc1cccc(C(=O)C(=O)N2CCCN(Cc3ccc(F)cc3)CC2)c1,?,/,/,/,/,-14
CCC(=O)N1CCc2cc(S(=O)(=O)CCC(=O)Nc3ccc(Cl)c(C(F)(F)F)c3)ccc21,/,/,-2,2,6,5
COc1ccccc1CNC(=O)CN1C(=O)CCc2cc(S(=O)(=O)N3CCCCC3)ccc21,/,/,-56*,-1,1,4
Nc1cc2c(cc1Cl)-c1ccc([N+](=O)[O-])cc1C2=NO,20,/,/,/,/,-11
CC1(c2ccc(OC(F)F)cc2)NC(=O)N(CC(=O)Nc2ccc3[nH]c(=O)[nH]c3c2)C1=O (configuration not stated),-14,7%,5,2,-3,-6
CC1CCCN(CCCOc2ccc(Cl)cc2Br)C1 (configuration not stated),-68*,?,-52*,16,-5,-9
COc1cccc(OCc2cc(C(=O)N3CCC(c4ccncc4)CC3)no2)c1,23,-1%,-36*,14,-11,22
CN(Cc1ccccc1)C(=O)c1ccc(Nc2nc(C(N)Cc3ccc(C(F)(F)F)cc3)cs2)nc1 (configuration not stated),30,/,/,/,/,5
O=C(Nc1ccccc1)Nc1ccc2c(c1)CCC2,-17,?,-13,13,-1,-5
CC(C)(C)OC(=O)NCc1ccc(CNC(=O)c2nc[nH]c2C(=O)NCc2ccccc2)cc1,21,-17%,-53*,1,-2,12
Cc1ccc(NC(=O)N2CCCCCC2)cc1,-15,-8%,18,2,-5,2
CCOC(=O)C1CCCN(C2=NC(=O)/C(=C/c3ccc(N(C)C)cc3)S2)C1 (configuration not stated),-16,-6%,3,60*,-7,0
CC1(c2cccc(Br)c2)NC(=O)N(CC(=O)Nc2ccc(F)cc2)C1=O (configuration not stated),2,?,-31*,6,-6,5
